Measurements taken from PubChem BioAssay AID1240 (Sanford-Burnham Center for Chemical Genomics, 2008).
The campaign covered roughly 50,000 compounds. About 800 (1.6%) showed an effect of 50% or more. The full list was thinned out, with strong results kept by preference.

biological target: Bcl-2-like protein 10 (Homo sapiens) (UniProt Q9HD36); assay: Phenotype converters, Bcl-B/TR3 peptide binding displacement, primary biochemical FP (AID 1240); conditions: GST-Bcl-B / FITC-TR3 peptide fluorescence polarization; stronger effect = higher value; compound at 3.75 mg/L;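 note: 0% = Bcl-B with tracer peptide and DMSO and 100% = tracer peptide lacking Bcl-B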
Sequence (Q9HD36 whole entry, looked up): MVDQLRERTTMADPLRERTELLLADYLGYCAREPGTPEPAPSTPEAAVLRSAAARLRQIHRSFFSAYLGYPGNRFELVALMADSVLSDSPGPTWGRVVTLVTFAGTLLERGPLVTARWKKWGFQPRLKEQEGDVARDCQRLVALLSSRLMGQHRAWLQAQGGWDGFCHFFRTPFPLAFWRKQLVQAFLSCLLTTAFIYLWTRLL

| SMILES | displacement [%] |
| --- | --- |
| COc1ccc(-c2csc(/C(C#N)=C\c3ccc(C)s3)n2)cc1 | 115 |
| N#C/C(=C\c1ccccc1Cl)c1nc(-c2cccs2)cs1 | -9.2 |
| CCOC(=O)C1=C(C)NC(=O)/C1=C\c1cccs1 | 108 |
| CN1C(=O)/C(=C\c2ccc(OCc3cccc4ccccc34)cc2)SC1=S | -0.8 |
| O=c1oc2cc([N+](=O)[O-])ccc2nc1/C=C(\O)c1cccc(Br)c1 | 3 |
| COc1ccc(/C=N/NC(=O)c2ccoc2C)c(OC)c1OC | -4.5 |
| CCOc1cc(/C=C2\SC(=S)NC2=O)ccc1OCc1c(C)no[n+]1[O-] | 117 |
| Cc1cc(C)cc(N2C(=O)NC(=O)/C(=C\c3cn(C)c4ccccc34)C2=O)c1 | 144 |
| OCCCc1nc2ccccc2n1Cc1ccccc1 | 2.4 |
| CCN(CC)CCCCCCOc1ccc(OC)cc1 | 10 |
| COc1ccc2c(c1OC)C(=O)OC2Nc1cccc(F)c1 (configuration not stated) | -0.4 |
| COc1ccc(OC)c(NC(=O)CN(c2cc(Cl)cc(Cl)c2)S(C)(=O)=O)c1 | -2.6 |
| COc1ccc(Br)cc1C(=O)Nc1cc2nn(-c3ccc(C)cc3)nc2cc1C | -6.9 |
| COCCN1C(=O)/C(=C/c2ccc(O)c(OC)c2)SC1=S | -4.4 |
| COc1ccccc1N=Cc1c(O)n(-c2ccccc2Cl)c(=O)[nH]c1=O | -6.6 |
| c1ccc2c(c1)nc(N1CCOCC1)c1ccccc12 | -0.6 |
| COc1ccc(C2C(C(=O)c3cccs3)=C(O)C(=O)N2c2nncs2)cc1OC (configuration not stated) | 84.6 |
| CC1(O)c2ccccc2C(=O)N1Cc1ccccc1 (configuration not stated) | 12.6 |
| COc1cccc(CN2CCN(Cc3cccnc3)CC2)c1 | -13.5 |
| CC(C)OC(=O)c1c(-c2ccc(F)cc2)csc1N | 1.3 |
| CCN(CC)CCN1C(=O)C(O)=C(C(=O)/C=C/c2ccccc2)C1c1ccccc1[N+](=O)[O-] (configuration not stated) | 3.2 |
| CCN1C(=O)/C(=C\c2ccc(O)c(OC)c2)SC1=S | -3.9 |

| SMILES | displacement [%] |
| --- | --- |
| Cc1ccccc1OCC(=O)Nc1ccc2c3c(cccc13)CC2 | 107 |
| Cc1ccsc1/C=C1\SC(=S)N(c2ccccc2)C1=O | 126 |
| Cc1cc(Cl)ccc1OCC(=O)Nc1nc2ccc(Cl)cc2s1 | -7.8 |
| COC(=O)c1c(N)sc(C(=O)Nc2ccccc2OC)c1C | 1.7 |
| CN(C)c1ccc(C=Nn2cnnc2)cc1 | -7.2 |
| CN1CCN(c2c([N+](=O)[O-])c(=O)n(C)c3ccccc23)CC1 | -4.8 |
| O=S(=O)(c1ccc(C=Nc2ccc(Br)cc2)cc1)c1ccc(C=Nc2ccc(Br)cc2)cc1 | -8.7 |
| COC(=O)C1=C(C)N(c2cccc(C)c2)C(=O)/C1=C\c1ccc(C(=O)O)cc1 | 6.9 |
| CC(=O)N(CCC1(Cc2ccccc2)CCOC(C)(C)C1)Cc1ccccc1 (configuration not stated) | 7.8 |
| COc1ccc(C=C2NC(=S)N(c3ccccc3)C2=O)c(OC)c1 | 3.7 |
| CCC(=O)Nc1ccc(NC(=O)/C=C/c2ccc(-c3ccc(Cl)cc3Cl)o2)cc1 | -14.5 |
| COC(=O)C1=C(C)N(C)C(=O)/C1=C\c1ccc2c(c1)OCO2 | -0.7 |
| COc1cccc(OCCOc2cccc(/C=c3\sc4nc5ccccc5n4c3=O)c2)c1 | 4.4 |
| COc1ccc(N=Cc2c(O)n(-c3ccccc3)c(=O)[nH]c2=O)cc1Cl | 113 |
| O=c1c2c(nc3cc(-c4ccco4)[nH]n13)CCS2 | 78.9 |
| Cc1cccc(NC(=O)CCCN2C(=O)c3cccc4cccc(c34)C2=O)n1 | 0.6 |
| O=C(O)c1cccc(NC2=C(Cl)C(=O)N(c3ccc(Cl)cc3)C2=O)c1 | 32 |
| Cc1ccc(-n2nc3cc(C)c(NC(=O)c4cccc(Cl)c4)cc3n2)cc1 | -4.2 |
| CCOC(=O)C1=C(c2ccccc2)N=c2s/c(=C\c3ccc(O)c(OC)c3)c(=O)n2C1c1ccc(OC)cc1 (configuration not stated) | 104 |
| Cc1ccc(/C(O)=C2\C(=O)C(=O)N(c3nncs3)C2c2cccc(Cl)c2)cc1 (configuration not stated) | 12.7 |
| O=C1C(=Cc2ccc(OCc3ccc(F)cc3)c(Br)c2)C(=O)c2ccccc21 | 19.1 |
| CCC(=O)Oc1cc2oc(=O)c(CC)c(C)c2cc1CC | 10.1 |

| SMILES | displacement [%] |
| --- | --- |
| COC(=O)C1=C(C)N(c2cc(C)cc(C)c2)/C(=C\c2sccc2C)C1=O | 27 |
| CCc1cc(C)cc(OCCn2cc(C=C3C(=O)NC(=S)NC3=O)c3ccccc32)c1 | 14.7 |
| COC(=O)c1ccccc1NC(=O)CSc1nc2ccc(N3C(=O)c4ccccc4C3=O)cc2s1 | 3.2 |
| Cc1ccc(C(C)C)c(OCC(=O)Nc2ccc(NC(=O)c3ccccc3Cl)cc2)c1 | -2.1 |
| CC(=O)N=c1cccc(NC(C)=O)n1O | 5.8 |
| C/C(=N/NC(=O)c1sc2cc(F)ccc2c1Cl)c1cccs1 | 132 |
| COC(=O)c1c(N)sc(C)c1-c1ccc(C)cc1C | -10.6 |
| CNc1ccc([N+](=O)[O-])cc1N/C=C1\CCc2ccccc2C1=O | 126 |
| CC1=NN(c2ccccc2)C(=O)C1C(C)C[N+](=O)[O-] (configuration not stated) | -9.8 |
| Cc1ccc(C2/C(=C(\O)c3ccccc3)C(=O)C(=O)N2CCCC(=O)O)cc1 (configuration not stated) | 1.4 |
| CCc1ccc(N2C(=O)NC(=O)/C(=C\c3ccc(OCC(=O)O)c(OC)c3)C2=O)cc1 | 9.9 |
| CC1=NN(C(N)=S)C2(O)CC3C(C12)C3(C)C (configuration not stated) | 7.5 |
| Cc1cccc(C(=O)O/N=C(\N)c2ccncc2)c1 | 8.5 |
| COC(=O)C1=C(C)N=c2s/c(=C\c3ccccc3Cl)c(=O)n2C1c1cccs1 (configuration not stated) | 84.9 |
| O=C(COc1cccc2ccccc12)NCc1cccnc1 | 8.3 |
| COc1cc(/C=C2\C(=O)NC(=O)N(c3ccc(C)cc3)C2=O)ccc1OCc1ccccc1 | 38.6 |
| O=C(CC1S/C(=N\N=C\c2cccs2)NC1=O)Nc1ccc(C(=O)O)cc1 (configuration not stated) | 121 |
| COc1ccc(C(=O)Nc2sc3c(c2C#N)CCCCC3)cc1 | -3.4 |
| O=C(Nc1ccccc1)Nc1nnc(SCc2ccc(F)cc2)s1 | 13.5 |
| O=C(Nc1cc(Cl)cc(Cl)c1)c1ccc(CN2CCc3ccccc3C2)cc1 | -3.7 |
| CCOC(=O)c1c(NC(=O)COc2ccccc2C)sc(C(=O)Nc2ccccc2F)c1C | -0.6 |
| Cc1ccc(Cl)cc1NC(=O)C(=O)NCc1ccco1 | -13.4 |

| SMILES | displacement [%] |
| --- | --- |
| CCOC(=O)C1=C(O)/C(=C/c2ccc(Cl)cc2)SC1=Nc1ccc(C)cc1 | 5.9 |
| O=C(COc1ccc([N+](=O)[O-])cc1)Nc1cc(-c2nc3ccccc3s2)ccc1Cl | 9 |
| COc1ccc(C2=C/C(=C/c3ccc(Cl)cc3)C(=O)O2)cc1OC | 105 |
| Cn1c(=O)c(N2CCCCC2)c2c3c(cccc31)C(=O)c1ccccc1-2 | 147 |
| COc1cccc(-c2csc(/C(C#N)=C/c3ccc(C)o3)n2)c1 | -113 |
| CC1=NN(c2cccc(Cl)c2)C(=O)/C1=C/C=C/c1cccc([N+](=O)[O-])c1 | 13.6 |
| CCn1c2ccccc2c2cc(/C=N/Nc3ccc([N+](=O)[O-])cc3)ccc21 | -7.5 |
| O=C(NCc1ccccc1)C(O)(c1ccc(F)cc1)c1ccc(F)cc1 | -12.1 |
| CCCC(=O)Nc1ccc(-c2nc3cc(C)c(C)cc3o2)c(O)c1 | 96.8 |
| CCOC(=O)c1c(NC(=O)C(C)N2C(=O)c3ccccc3C2=O)sc2c1CCC(C)C2 (configuration not stated) | 2.5 |
| Oc1c(Cl)cc(Cl)cc1C=Nc1cccc(C(F)(F)F)c1 | 2.4 |
| CCOC(=O)c1ccc(-c2ccc(/C=C3/C(=O)NC(=O)N(c4ccccc4)C3=O)o2)cc1 | 88.5 |
| COc1ccc(Br)cc1C(=O)Nc1ccc(-c2nc3ccccc3o2)cc1 | 134 |
| CC1=CC(=O)C=C/C1=N\OS(=O)(=O)c1ccccc1 | 25.4 |
| CC1CCN(Cc2c(O)ccc3c4c(c(=O)oc23)CCC4)CC1 | 12.8 |
| COCCOC(=O)c1c(C)oc2ccc(OCc3c(F)c(F)c(F)c(F)c3F)cc12 | 10.8 |
| O=C(O)CCN1C(=O)/C(=C/c2cn(-c3ccccc3)nc2-c2cccs2)SC1=S | -14.1 |
| COC(=O)c1ccc(-n2ncnc2-c2ccc(Br)cc2)cc1 | -5.4 |
| Cc1ccc(-c2ccc(OCC(=O)Nc3ccccc3C(N)=O)cc2)cc1 | 4.4 |
| CN(C)N1C(=O)c2ccc3c4c(ccc(c24)C1=O)CC3 | 6.4 |
| CN1C(=O)NC(=O)/C(=C\c2ccc(Cl)cc2Cl)C1=O | 3.8 |
| N#C/C(=C\c1ccc(-c2ccc(Br)cc2)o1)c1nc2ccccc2[nH]1 | 2.1 |

| SMILES | displacement [%] |
| --- | --- |
| CCOC(=O)C1=C(C)N=c2s/c(=C\c3ccc(O)c(OC)c3)c(=O)n2C1c1ccc(OC)cc1 (configuration not stated) | 4.2 |
| N#Cc1c(-c2ccc(F)cc2)c(C#N)c2nc3ccccc3n2c1N | -8 |
| Cc1ccccc1C(=O)O/N=C(\N)c1cccc([N+](=O)[O-])c1 | -7.1 |
| C=CCn1c(=S)[nH]c2sc3c(c2c1=O)CCc1ccccc1-3 | -4.7 |
| CCCC(=O)Nc1ccc(-c2nc3cc(C)c(C)cc3o2)cc1 | 14.7 |
| Cc1ccc2nc(-c3ccc(NC(=O)c4ccc5c(c4)OCCO5)cc3)sc2c1 | 73.2 |
| O=C1/C(=C/c2ccc(-c3ccccc3[N+](=O)[O-])o2)SC(=S)N1c1cccc(Cl)c1 | 73.5 |
| Cc1cc(OCC(=O)NC(C)c2ccccc2)cc(C)c1Cl (configuration not stated) | 1.4 |
| Cc1cccn2c(=O)c(C=O)c(N3CCCCC3)nc12 | 3.9 |
| O=[N+]([O-])c1ccccc1C=Nc1cc2c(cc1Br)OCCO2 | -4.8 |
| CC1=C(C(=O)OC(C)C)C(c2ccc(Cl)c(Cl)c2)N2C(=O)CCSC2=N1 (configuration not stated) | 15.3 |
| CCOc1ccc(/C=C2\N=C(c3ccccc3F)OC2=O)cc1 | 11 |
| C=CCN1C(=O)/C(=C\c2ccc(-c3cccc(Cl)c3)o2)SC1=S | 1.4 |
| Cc1ccc2c(c1)NC(c1ccc(F)cc1)C1=C(CC(C)(C)CC1=O)N2 (configuration not stated) | 17.8 |
| N#C/C(=C/c1ccc(-c2ccc(S(N)(=O)=O)cc2)o1)C(=O)Nc1ccccc1 | -0.4 |
| COc1ccc(-c2cc(C(F)(F)F)n3ncc(C(=O)N4CCOCC4)c3n2)cc1OC | 5.2 |
| COc1ccc(C(=O)N2CCCc3ccccc32)cc1OC | -3.3 |
| C=CCOc1ccc(/C=C2/C(=O)NC(=O)N(c3cccc(C)c3)C2=O)cc1OCC | 126 |
| Cc1ccc(S(=O)(=O)Oc2ccc(/C=C3\SC(=S)NC3=O)cc2)cc1 | -32.2 |
